Only some compounds are listed: those with a hit (about 10% of all), similar ones and a draw of the others.
BAZ2B inh = blocks human BAZ2B; AlphaScreen BAZ2B-H3K14Ac peptide displacement; Potency, µM (titrated, usually from 114 µM), for inactives: top-dose activity change, negative = inhibition, hits mostly inhibitors; actives 4.4% (n = 360,000); AID 504333; also: % is scaled to controls: 0 for no effect and ±100 for the full control effect; nearly all actives have a fitted effect of over 60% in size
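Compounds, titrated to a top concentration of 110 uM, were incubated 30 min at room temperature with preformed BAZ2B/acetyl-K14 H3 peptide complex (50 nM each). Proximity signal was measured by AlphaScreen after 20 min with beads.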
GLS inhibitor = glutaminase GLS (human) inhibition; GLS enzymatic activity, qHTS titration; Potency, µM (doses to about 45.5 µM), inactives show at the top dose activity change, negative = inhibition, hits mostly inhibitors; actives 0.21% (n = 410,000); also: % is scaled to controls: 0 for no effect and ±100 for the full control effect
Target sequence (O94925 whole entry, looked up): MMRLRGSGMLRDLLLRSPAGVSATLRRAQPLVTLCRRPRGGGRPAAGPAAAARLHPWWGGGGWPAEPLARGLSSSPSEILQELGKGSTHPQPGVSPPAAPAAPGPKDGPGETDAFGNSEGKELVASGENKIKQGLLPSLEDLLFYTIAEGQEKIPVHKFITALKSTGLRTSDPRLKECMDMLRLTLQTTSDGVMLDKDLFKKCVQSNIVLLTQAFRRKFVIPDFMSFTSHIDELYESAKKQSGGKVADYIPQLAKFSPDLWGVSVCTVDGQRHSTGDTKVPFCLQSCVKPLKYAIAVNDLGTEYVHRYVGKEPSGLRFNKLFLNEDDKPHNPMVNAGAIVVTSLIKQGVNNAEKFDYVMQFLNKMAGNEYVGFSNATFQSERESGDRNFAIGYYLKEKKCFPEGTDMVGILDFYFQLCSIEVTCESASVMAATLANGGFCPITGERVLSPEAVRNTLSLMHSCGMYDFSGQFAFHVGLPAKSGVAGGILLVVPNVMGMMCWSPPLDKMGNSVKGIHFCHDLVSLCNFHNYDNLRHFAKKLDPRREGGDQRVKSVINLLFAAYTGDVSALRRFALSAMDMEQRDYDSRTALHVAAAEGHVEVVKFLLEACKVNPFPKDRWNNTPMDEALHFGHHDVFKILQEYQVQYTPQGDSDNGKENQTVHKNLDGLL
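Enzyme dispensed in phosphate buffer (45 mM, pH 8.2, 0.02% Tween-20), compounds pinned in, then 1 mM L-glutamine solution and the glutamate oxidase–HRP–Amplex Red mix added; fluorescence read immediately and again after 30 min at room temperature.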
HP1b chromo inh = inhibitors of HP1-beta chromodomain binding to methylated histone tails | P83916 | actives 0.56% (n = 390,000) | AlphaScreen HP1-beta / biotin-H3K9me3 peptide binding | Potency, µM (top dose mostly 114 µM), without a hit: at the top dose activity change, negative = inhibition, actives largely listed as inhibitors; also: nearly all actives have a fitted effect of over 70% in size
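AlphaScreen: HP1-beta (50 nM) preformed 30 min with biotin-H3(1-18)K9me3 peptide (50 nM) in PBS pH 7.4, 0.01% Tween-20. Compound added for 30 min at RT, then streptavidin donor/nickel chelate acceptor beads (10 ug/mL) for 30 min.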
JMJD2A Tudor = blocks the human JMJD2A Tudor domain; AlphaScreen JMJD2A-Tudor / H3K4me3 peptide binding; O75164; actives 4.4% (n = 390,000); Potency, µM (highest dose often 114 µM), without a hit: top-dose activity change, negative = inhibition, actives largely listed as inhibitors; AID 504339; also: % is scaled to controls: 0 for no effect and ±100 for the full control effect; nearly all actives have a fitted effect of over 50% in size
G9a inh = blocks human histone lysine methyltransferase G9a; Q96KQ7; G9a H3K9 monomethylation, AlphaScreen, 2 h; Potency, µM (highest dose often 102 µM), without a hit: top-dose activity, negative = inhibition, actives largely listed as inhibitors; actives 8.8% (n = 350,000); AID 504332; also: % is scaled to controls: 0 for no effect and ±100 for the full control effect; nearly all actives have a fitted effect of over 75% in size
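Compounds were preincubated with 20 nM G9a for 15 min, after which biotinylated H3K9 peptide (500 nM) and SAM (20 uM) started a 2 h room-temperature reaction. Monomethylated product was quantified by antibody-based AlphaScreen chemiluminescence.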
An asterisk follows results filed as active; ? = inconclusive; nt = not tested or not shown; [ ] = another dose, or the depositor's remark. Calls follow the shape of the dose curve; as a rule, active = well fitted curve in the direction sought with a large enough effect; inconclusive = small, poorly fitted or top-dose-only effect, or another doubt; inactive = no such curve, though single readings can be large; an effect the other way counts as inactive or inconclusive. Potency is read from the fitted curve at half-maximal effect.

SMILES | BAZ2B inh | GLS inhibitor | HP1b chromo inh | JMJD2A Tudor | G9a inh
N=c1ncn(Cc2ccccc2)c2nc(SCCOc3ccccc3)[nH]c12 | -4% | -6% | 30% | -1% | 79µM*
COc1ccc(OC)c(NC(=O)C(CC(=O)O)NCc2ccco2)c1 (stereo not given) | -31% | 14% | -12% | 45µM* | ?
O=C(Oc1cccnc1)c1ccc([N+](=O)[O-])cc1 | ? | 0% | 20% | -14% | 10µM*
C=C(C)CN(CC)C(=O)CSc1ccc(S(=O)(=O)N2CCN(Cc3ccccc3)CC2)cn1 | -9% | 0% | 26% | -12% | -41%[12.7 µM]
COc1ccc(NC(=O)C2CC2(Cl)Cl)cc1S(=O)(=O)N1CCCCC1 (stereo not given) | nt | 0% | nt | nt | nt
N#CN1CCC(NS(=O)(=O)c2cccc(C(F)(F)F)c2)CC1 | nt | nt | nt | -8% | nt
CCOc1ccc2nc(NC(=O)Nc3cccs3)sc2c1 | -6% | 2% | 8% | ? | 45µM*
CCn1nccc1C(=O)Nc1ccccc1OC | 37% | 6% | 33% | -10% | 0%[0.501 µM]
CC1CCCN(S(=O)(=O)c2ccc(NC(=O)CN3C(=O)NC(C)(c4ccccc4)C3=O)cc2)C1 (stereo not given) | -9% | 17% | -5% | -30% | 56µM*
CC1CCN(C(=O)CN2c3ccc(Br)cc3-c3ccccc3S2(=O)=O)CC1 | -16% | -2% | 39% | -24% | 0%[59 µM]
CC1(C(=O)Nc2cccc(OC(F)(F)F)c2)Cc2c(-c3ccc(C(N)=O)cc3)ccnc2O1 (stereo not given) | nt | -2% | nt | nt | nt
COC(=O)COc1ccc(S(=O)(=O)N2CCCCC2)cc1[N+](=O)[O-] | -10% | 12% | 0% | -12% | 1%
CCOc1ccccc1NC(=O)Nc1ccc2c(c1)CCC2 | -15% | 4% | 33% | -19% | 14%
Cc1ccc(NS(=O)(=O)c2ccc3c(c2)[C@H]2C=CC[C@H]2[C@@H](c2ccc(F)cc2)N3)cc1C | ? | 1% | -8% | ? | 5.6µM*
Cc1ccc(C)c(OC(=O)CSc2nnc(-c3cccs3)o2)c1 | -3% | -5% | 3% | -16% | -32%[59 µM]
C=CCSC1=C(C#N)C(c2ccccc2Cl)CC(=O)N1 (stereo not given) | 5% | 13% | -14% | -19% | 20µM*
CC1CCc2c(c3ccccc3n2C(=O)CCl)C1 (stereo not given) | 79µM* | 1% | 26% | ? | 19%[0.501 µM]
CCC1Sc2ccc(S(=O)(=O)CCC(=O)Nc3ccc(NC(C)=O)cc3)cc2NC1=O (stereo not given) | -13% | 3% | 25% | -9% | 4%[59 µM]
C#CCOCCOCCOCCNc1nc(N2CCN(C(=O)[C@H](CCC(=O)O)n3cc(C(N)CO)nn3)CC2)nc(N2CCN(C(=O)[C@H](CCC(=O)O)n3cc(C(N)CC(C)C)nn3)CC2)n1 (stereo not given in full) | 20µM* | nt | nt | nt | ?
O=C(CCNC(=O)C1CCN(S(=O)(=O)c2ccccc2)CC1)Nc1ccccc1 | -22% | -18% | 42% | -8% | -8%
c1ccc2c(c1)oc1c(-c3cccc4nccn34)cccc12 | nt | 22% | nt | nt | nt
COc1ccccc1NC(=O)Nc1nn(C)c2cccc(N(C)C)c12 | ? | ? | ? | ? | 14µM*
CC1=C(C(=O)OCCCBr)C(c2ccc3c(c2)OCO3)NC(=O)N1 (stereo not given) | -35% | 5% | 34% | -12% | 50µM*
CCN1CCN(CC(=O)n2c3c(c4ccccc42)CC(C)CC3)CC1 (stereo not given) | -11% | -1% | -22% | ? | 0%[59 µM]
O=C(c1ccc2c(c1)OCCO2)N(Cc1cccnc1)c1nc2c(F)cccc2s1 | -23% | -5% | 16%[57 µM] | -30% | -35%[59 µM]
SMILES | BAZ2B inh | GLS inhibitor | HP1b chromo inh | JMJD2A Tudor | G9a inh
COc1cccc(OC)c1C(=O)N1CCN(Cc2c[nH]c3ccccc23)CC1 | nt | 5% | nt | nt | nt
CC1(C)CCCN(C(=O)c2ccc3c(c2NCCO)C(=O)c2ccccc2C3=O)C1 | 14µM* | -10% | -79% | 40µM* | 35µM*
COCCn1c(C)cc(/C=C(\C#N)C(=O)OCC(=O)Nc2ccc(S(N)(=O)=O)cc2)c1C | 2% | -2% | 27% | -4% | 40µM*
CC(=O)n1cc(N(C(=O)CCl)c2ccc([N+](=O)[O-])cc2)c2ccccc21 | -33% | -12% | 2% | -30% | 50µM*
CC(C)(C)n1nnnc1C(c1ccccc1)N1CCN(c2ccccc2)CC1 (stereo not given) | nt | 2% | nt | nt | nt
Cc1ccc(N2C(=O)C(CN3CCCCC3)C2c2ccccc2)cc1 (stereo not given) | -7% | 6% | 89µM* | -21% | 8%[59 µM]
Cc1ccc2nc(NC(=O)CSc3nccn3Cc3ccc(Cl)cc3)sc2c1 | -13% | 2% | -21%[57 µM] | -25% | 0%[59 µM]
CN(C)c1ccc(/C=C(\Cl)c2nc3ccccc3s2)cc1 | 45µM* | -3% | 7% | -33% | 14µM*
